Screening data deposited in PubChem BioAssay by National Center for Advancing Translational Sciences (NCATS).
SMN2 splice up – qHTS Assay for Enhancers of SMN2 Splice Variant Expression | AID 1458, 2008 | 210,000 compounds, 2.8% hits | Potency, µM (doses to about 46.1 µM), for the others: at the top dose activity change, positive = activation, most hits filed as activators | HEK293 SMN2-luciferase splicing reporter, luminescence, 30-36 h; also: % of control where 0% means no effect; nearly all actives have a fitted effect of over 55% in size
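HEK293 cells carry an SMN2 […]–luciferase reporter in which exon 7 inclusion puts luciferase in frame. Cells were plated 10-12 h before compound addition, then incubated 30-36 h at 37C. ONE-Glo luminescence was read; sodium butyrate at 4.5 mM final served as control.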
ELG1 genotoxic – qHTS screen for small molecules that induce genotoxicity in human embryonic kidney (HEK293T) cells expressing luciferase-tagged ELG1 | Potency, µM (titrated, usually from 46 µM), for the others: at the highest dose activity change, positive = activation, most hits filed as activators | 330,000 compounds, 1.3% hits | HEK293T ELG1-luciferase reporter, luminescence, 16 h | AID 504466, 2011; also: % of control where 0% means no effect; nearly all actives have a fitted effect of over 60% in size
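HEK293T cells expressing luciferase-tagged ELG1 were treated with compound or DMSO for 16 hr at 37°C. Luciferase activity was then read after 30 min with ONE-Glo at room temperature; rising signal flags genetic stress.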
FLuc modulator – qHTS profiling assay for firefly luciferase inhibitor/activator using purifed enzyme and Km concentrations of substrates (counterscreen for miR-21 project). 360,000 compounds, 6.9% hits. Potency, µM (top dose mostly 57.5 µM), for the others: at the highest dose activity change, negative = inhibition, most hits filed as inhibitors. Luciferin 4-monooxygenase (Photinus pyralis), P08659. purified FLuc, Km substrates, luminescence inhibition;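 also: plate controls were vehicle for no effect and reference inhibitor for full effect; nearly all actives have a fitted effect of over 55% in size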
Target sequence (P08659 whole entry, looked up): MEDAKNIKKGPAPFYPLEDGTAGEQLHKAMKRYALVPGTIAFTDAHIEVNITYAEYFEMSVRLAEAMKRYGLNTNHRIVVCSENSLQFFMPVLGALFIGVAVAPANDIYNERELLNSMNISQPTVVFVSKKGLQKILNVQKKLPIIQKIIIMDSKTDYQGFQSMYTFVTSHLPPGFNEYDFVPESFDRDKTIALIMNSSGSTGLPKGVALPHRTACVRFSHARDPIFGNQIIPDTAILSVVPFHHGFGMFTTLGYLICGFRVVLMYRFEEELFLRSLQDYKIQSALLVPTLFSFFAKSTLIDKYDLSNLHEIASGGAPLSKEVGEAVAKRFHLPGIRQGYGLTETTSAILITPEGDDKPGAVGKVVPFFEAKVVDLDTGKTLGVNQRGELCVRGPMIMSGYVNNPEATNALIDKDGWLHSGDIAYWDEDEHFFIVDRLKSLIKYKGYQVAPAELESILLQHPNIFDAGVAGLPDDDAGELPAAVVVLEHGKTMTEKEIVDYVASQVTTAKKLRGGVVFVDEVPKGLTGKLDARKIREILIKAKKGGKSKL
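Purified P. pyralis luciferase (10nM final) with 10uM D-luciferin and 10uM ATP (Km levels) in 50mM Tris acetate pH 7.5, 10mM Mg acetate, 0.01% Tween-20, 0.05% BSA; qHTS 6-point titration, ~60 µM downward; luminescence read.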
ELG1 DNA repair – qHTS screen for small molecules that inhibit ELG1-dependent DNA repair in human embryonic kidney (HEK293T) cells expressing luciferase-tagged ELG1 | HEK293T ELG1-luciferase reporter, luminescence, 16 h; DNA damage induced by 5-fluorouridine | Potency, µM (series often up to 46.1 µM), for the others: at the highest dose activity change, negative = inhibition, usual class: inhibitors | 330,000 compounds, 2.3% hits; also: % is scaled to controls: 0 for no effect and ±100 for the full control effect; nearly all actives have a fitted effect of over 55% in size
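Overnight (16 hr) co-exposure of 2,000 cells/well to 5-fluorouridine and compound at 37 °C preceded detection. Luciferase was quantified via ONE-Glo luminescence; loss of signal denotes inhibition.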
NPC1 prom act – qHTS Assay for NPC1 Promoter Activators; Huh7 NPC1 promoter luciferase reporter, 24 h; Potency, µM (titrated, usually from 9.22 µM), inactives show at the top dose activation, actives largely listed as activators; 320,000 compounds, 2.4% hits; AID 485313, 2010; also: % of control where 0% means no effect; nearly all actives have a fitted effect of over 60% in size
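Stably transfected Huh7 (NPC1 promoter→luciferase), 1500 cells/well in Opti-MEM + 10% FBS, 2 h settle, then compound 24 h at 37 °C. Luminescence after 10 min with Amplite reagent.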
Rab9 prom act – qHTS Assay for Rab9 Promoter Activators; Huh7 Rab9 promoter-luciferase reporter, luminescence, 24 h; 320,000 compounds, 2.8% hits; Potency, µM (doses to about 9.22 µM), without a hit: top-dose activation, negative = inhibition, most hits filed as activators; also: % of control where 0% means no effect; nearly all actives have a fitted effect of over 60% in size
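Luciferase signal after 10 min detection reagent at ambient indicates Rab9 promoter upregulation; stably transfected Huh7 cells were treated 24 h with compound in DMSO at 37 °C, 5% CO2.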
* hit, by the source's call; ? = inconclusive; . = not tested or not shown; [ ] = dose if it differs, or a comment. Only some compounds are listed: those with a hit (about 9.2% of all), similar ones and a draw of the others. Calls follow the shape of the dose curve; as a rule, active = well fitted curve in the direction sought with a large enough effect; inconclusive = small, poorly fitted or top-dose-only effect, or another doubt; inactive = no such curve, though single readings can be large; an effect the other way counts as inactive or inconclusive. Potency is read from the fitted curve at half-maximal effect.

SMILES	SMN2 splice up	ELG1 genotoxic	FLuc modulator	ELG1 DNA repair	NPC1 prom act	Rab9 prom act
Cc1cc(/C=N/NC(=O)c2cc3ccccc3o2)c(C)n1C	.	-5.6%	21.3µM*	?	-1.9%	-0.7%
CC(=O)c1sc(NC(=O)c2ccc(C(C)(C)C)cc2)nc1C	.	?	1.35µM*	?	1.58µM*	1.58µM*
CCOCCCNC(=O)CCn1nc(-c2ccc(Cl)cc2)ccc1=O	.	0.1%	-3.8%	?	-0.4%	-0.5%
Nc1ccccc1N=Nc1ccccc1N	.	?	5.36µM*	?	1.58µM*	1.58µM*
COc1ccc2nc(Nc3nc(CSc4nc5ccccc5[nH]4)cc(=O)[nH]3)nc(C)c2c1	106.9%	-6.6%	?	5.8µM*	-5.4%	-23.1%
CCc1ccc(Nc2nnc(SC(C)C(=O)NC3CC3)s2)cc1 (stereo not given)	.	-1.7%	.	?	.	.
Oc1ccccc1/C=N/N1CCCCC1	1.8%	?	23.9µM*	?	-0.1%	14.1%
CC[n+]1c(/C=C/C=C/N(C(C)=O)c2ccccc2)sc2ccccc21	-22.3%	-6.5%	-0.4%	-12.6%	-2.8%	-4.1%
Cc1cc(C(=O)CSc2nc3ccccc3o2)c(C)n1CC1CCCO1 (stereo not given)	-89.0%	2.4%	1.35µM*	?	0.708µM*	0.794µM*
CCOC(=O)NNc1nncc2ccccc12	10.9%	-6.0%	-7.9%	-1.8%	0.2%	1.8%
COc1ccc(C(=O)OCC(=O)c2ccc[nH]2)cc1	.	?	26.9µM*	?	?	?
CC(C)(C)C(=O)/C=C(N)/C=C/c1ccccc1	14.1%	?	12µM*	?	?	7.0%
COc1cccc(Nc2ncc3nc(-c4ccccc4)c(=O)n(C[C@H]4CCCO4)c3n2)c1	-15.9%	.	.	.	.	.
CC(C)C[C@@]12C(=O)N(c3cccc(Br)c3)C(=O)N1[C@H](c1ccc(F)cc1)[C@@H]1C(=O)N(C3CCCCC3)C(=O)[C@@H]12	.	0.5%	-2.0%	18.0%	-7.1%	-1.7%
CC(C)CC(=O)Nc1ccc2c(c1)oc1ccccc12	5.62µM*	19.0%	2.13µM*	?	1µM*	1µM*
O=C(COC(=O)c1cnccn1)Nc1ccc2c(c1)OCO2	-13.8%	-0.5%	0.2%	13.4%	-0.4%	-0.4%
O=C(Nc1nc(=O)n(C(=O)C2CC2)s1)c1ccccc1	0.4%	-3.3%	?	-15.1%	-4.7%	0.8%
O=C(Nc1ccccc1NC(=O)c1c(F)cccc1F)c1c(F)cccc1F	.	-1.9%	-2.2%	2.1%	1.1%	-9.1%
c1ccc2sc(-c3ccncc3)nc2c1	.	?	15.1µM*	?	3.16µM*	2.82µM*
CCOc1ccc2[nH]c3c(NCCc4ccc(OC)c(OC)c4)ncnc3c2c1	.	-17.9%	-13.1%	20.6µM*	0.5%	-2.7%
O=c1[nH]c(=O)n(-c2ccc(F)cc2)c2c1C(C(F)(F)F)(C(F)(F)F)N=C(c1ccc(F)cc1)N2	-58.6%	-6.4%	3.5%	?	-15.8%	-30.8%
CCCNC(=O)C1CC(=O)N(c2ccc(OCc3ccc(Cl)cc3)cc2)C1 (stereo not given)	.	1.83µM*	2.13µM*	?	1.41µM*	3.98µM*
Oc1ccc(-c2nccc(-c3ccc(Cl)cc3Cl)n2)cc1	-1.9%	3.9%	0.5%	-4.2%	-0.7%	-6.1%
CCn1nc(C)c(CNC(=O)Nc2ccc3c(c2)OCO3)c1C	?	?	23.9µM*	?	?	?
CCCC(=O)NC(c1ccco1)c1cc([N+](=O)[O-])c2cccnc2c1O (stereo not given)	-79.4%	-4.1%	?	20.6µM*	-0.3%	-3.6%
SMILES	SMN2 splice up	ELG1 genotoxic	FLuc modulator	ELG1 DNA repair	NPC1 prom act	Rab9 prom act
Cc1ccc(NC(=O)CSc2ccccc2)cc1S(=O)(=O)N1CCOCC1	.	1.1%	2.0%	-8.8%	-2.0%	0.7%
CCOC(=O)c1c(C)[nH]c(C(=O)OCC(=O)N2CCc3ccccc32)c1C	7.9%	1.4%	0.3%	19.0%	11.1%	1.6%
CSC1=NCCN1C(=O)C12CC3CC(CC(C3)C1)C2	-4.8%	-7.5%	-2.9%	-9.0%	-4.2%	-3.1%
Cc1ccc(S(=O)(=O)N2CCN(CC(O)COc3ccccc3)CC2)cc1 (stereo not given)	.	-18.6%	0.5%	-21.1%	-1.1%	-1.1%
COc1cccc(CC(=O)Nn2c(C)nc3ccccc3c2=O)c1	3.7%	0.3%	4.4%	?	-5.2%	-0.2%
CCOC(=O)Cc1ccc(NC(=O)N2CCC(CN3CCCCCC3)CC2)cc1	.	.	-1.3%	.	.	.
Cn1cnnc1SCc1ccc(C(=O)N=Nc2c(O)n(C)c3ccccc23)cc1	3.7%	-2.9%	?	?	-0.2%	-1.7%
Cc1c(C(=O)NCCN(C)C)sc2nc3n(c(=O)c12)CCC3	.	.	3.0%	.	.	.
COc1ccc(-c2cn3nc(SCC(=O)NCC4CCCO4)ccc3n2)cc1 (stereo not given)	.	?	2.69µM*	?	?	1.58µM*
COC(=O)c1ccc(COc2ccc(/C=N/Nc3cccc(C(=O)O)c3)cc2)cc1	.	?	2.69µM*	?	0.708µM*	0.398µM*
Cc1ccc(-c2[nH]n3c(=O)c4c(nc3c2C)CCCC4)cc1	21.4%	?	?	23.2%	?	?
CCCOc1ccc(C(=O)CCC(=O)OCC(=O)Nc2ccc(OCC)cc2)cc1	.	3.1%	-3.2%	0.9%	-2.2%	-0.1%
O=C(NCCN1CCOCC1)c1cc(-c2ccc(F)cc2)nc2ccccc12	.	0.6%	?	10.6%	1.0%	1.5%
O=C(NCc1ccc(Cl)cc1)c1n[nH]c([N+](=O)[O-])c1Cl	20.3%	?	21.3µM*	?	12.9%	-10.5%
Cn1cc(C(=O)NCc2ccc(Cl)cc2)c(=O)c2cc(S(=O)(=O)N3CCOCC3)ccc21	.	-1.2%	-2.3%	-5.0%	1.8%	3.3%
